# miR-21 act: qHTS Assay for Modulators of miRNAs and/orActivators of miR-21 | 340,000 tested, under 10 active | Potency, µM (doses to about 38.3 µM), inactives show at the highest dose activity change, positive = activation, most hits filed as activators | AID 2288, 2010 | HeLa miR-21 FLuc reporter, luciferase, 48 h;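 note: % of control where 0% means no effect; miR-21 action dims this reporter so a rising signal means less miR-21 action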
#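 Compounds were titrated across several concentrations (up to approximately 40 uM) and incubated 48 hours with HeLa miR-21-FLuc reporter cells (miR-21 target sequence downstream of FLuc, endogenous miR-21). Readout was firefly luciferase luminescence after lytic detection reagent.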
# TDP1 inh: qHTS Assay for Inhibitors of Tyrosyl-DNA Phosphodiesterase (TDP1) | AID 485290, 2010 | Tyrosyl-DNA phosphodiesterase 1 (Homo sapiens), Q9NUW8 | Potency, µM (titrated, usually from 130 µM), without a hit: at the highest dose activity change, negative = inhibition, most hits filed as inhibitors | recombinant TDP1, AlphaScreen DNA substrate cleavage | actives 0.28% (n = 350,000); note: potency is the fitted concentration of half-maximal effect; % is set by controls: 0 for no effect and ±100 for the full control effect; nearly all actives have a fitted effect of over 40% in size
# Target sequence (Q9NUW8 whole entry, looked up): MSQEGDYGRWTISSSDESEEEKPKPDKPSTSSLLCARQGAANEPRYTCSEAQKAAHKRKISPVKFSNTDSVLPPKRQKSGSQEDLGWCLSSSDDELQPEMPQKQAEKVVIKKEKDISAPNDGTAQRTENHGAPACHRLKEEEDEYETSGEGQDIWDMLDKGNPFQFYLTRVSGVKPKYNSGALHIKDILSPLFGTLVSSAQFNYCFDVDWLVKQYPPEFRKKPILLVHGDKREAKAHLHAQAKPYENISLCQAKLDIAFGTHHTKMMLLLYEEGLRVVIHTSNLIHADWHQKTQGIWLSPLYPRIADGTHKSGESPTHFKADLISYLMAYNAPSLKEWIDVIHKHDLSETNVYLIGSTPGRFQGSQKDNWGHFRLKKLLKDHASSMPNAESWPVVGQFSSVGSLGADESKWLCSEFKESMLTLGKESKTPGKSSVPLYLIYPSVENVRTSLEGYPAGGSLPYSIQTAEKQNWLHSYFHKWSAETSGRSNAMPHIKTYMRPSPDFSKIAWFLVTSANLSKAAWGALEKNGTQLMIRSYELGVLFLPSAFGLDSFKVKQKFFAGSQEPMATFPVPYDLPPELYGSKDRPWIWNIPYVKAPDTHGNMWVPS
#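 Signal: AlphaScreen proximity between streptavidin donor and anti-FITC acceptor beads on intact substrate. Reaction: Tdp1 1 nM, substrate 15 nM final, 5 min RT after 15 min compound preincubation.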
# TDP1 cell noCPT: qHTS for Inhibitors of human tyrosyl-DNA phosphodiesterase 1 (TDP1): qHTS in cells in absence of CPT; DT40 Tdp1-/- hTDP1 cells, no CPT, ATP luminescence, 48 h; Potency, µM (series often up to 46.2 µM), for inactives: at the highest dose activity change, negative = growth inhibition, actives largely listed as inhibitors; actives 15% (n = 420,000); AID 686978, 2013; note: potency is the fitted concentration of half-maximal effect; % is set by controls: 0 for no effect and ±100 for the full control effect; nearly all actives have a fitted effect of over 55% in size
#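 DT40 Tdp1-/-;hTDP1 cells, no CPT (DMSO vehicle only), 400 cells/well; compounds pin-transferred; ≥48 hr, 37 °C; CellTiter-Glo 30 min RT dark, luminescence read.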
# DT40 TDP1 CPT: qHTS for Inhibitors of human tyrosyl-DNA phosphodiesterase 1 (TDP1): qHTS in cells in presence of CPT; chicken DT40 Tdp1-/-;hTDP1 cells + 20 nM CPT, ATP luminescence, 48 h; Potency, µM (titrated, usually from 46.2 µM), inactives show top-dose activity change, negative = growth inhibition, most hits filed as inhibitors; actives 12% (n = 420,000); note: potency is the fitted concentration of half-maximal effect; % is set by controls: 0 for no effect and ±100 for the full control effect; nearly all actives have a fitted effect of over 55% in size
#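 Chicken DT40 Tdp1-/- cells stably complemented with human TDP1 were seeded at 400 cells/well in medium containing 20 nM camptothecin, exposed to pin-transferred compounds, and grown at 37 °C for at least 48 hr. Viability was read as ATP luminescence.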
# uPA generation: qHTS for Inhibitors of Cell Surface uPA Generation. cell surface uPA generation assay, qHTS. Potency, µM (top dose mostly 38.3 µM), for inactives: at the highest dose activity change, negative = inhibition, actives largely listed as inhibitors. actives 0.31% (n = 330,000). AID 540303, 2011; active = well fitted inhibition curve with a large enough effect; inconclusive = small, poorly fitted or top-dose-only effect; inactive = no such curve, though single readings can be large or run the other way; tested in mouse RAW 264.7 cells; note: potency is the fitted concentration of half-maximal effect; % is set by controls: 0 for no effect and ±100 for the full control effect; nearly all actives have a fitted effect of over 55% in size
# Starred values were filed as active, the others as inactive; ? = inconclusive; . = no result shown; [ ] = remark or other dose. Rows were chosen to be rich in hits. Some 16% of all compounds tested hit in one or more screens of this group. Unless noted, calls come from the whole dose curve; as a rule, active = well fitted curve in the direction sought with a large enough effect; inconclusive = small, poorly fitted or top-dose-only effect, or another doubt; inactive = no such curve, though single readings can be large; an effect the other way counts as inactive or inconclusive.
SMILES,miR-21 act,TDP1 inh,TDP1 cell noCPT,DT40 TDP1 CPT,uPA generation
CC(Cc1ccccc1)N/C=C1/CC(=O)NC1=O (stereo not drawn),1%,6%,0%,5%,0%
COc1ccccc1C(=O)NCCC(=O)N1CCCCCCC1,.,4%,6%,4%,2%
CCOC(=O)c1c(C)[nH]c(CCC(=O)Nc2c(Cl)cc(OC)cc2OC)c1C,20%,11%,?,?,.
CCCn1c(SCC(=O)NC(=O)NCc2ccccc2)n[nH]c1=O,.,1%,-4%,5%,-5%
CCOC(=O)c1c(NC(=O)CN2C(=O)N(C)C3(CCCCC3)C2=O)sc(C(=O)N(C)C)c1C,.,.,-7%,5%,-6%
CCC(=O)NCc1nc2ccccc2n1Cc1ccccc1,-2%,0%,-15%,?,.
COc1ccc(NC(=O)C(c2ccc(C#N)cc2)n2c(=O)c(-c3cc4ccccc4[nH]3)nc3ccccc32)cc1 (stereo not drawn),.,.,15µM*,21µM*,.
CN(C(=O)c1c2c(nc3ccccc13)C(=O)N(C1CCCCC1)C2)c1ccc(F)cc1,-6%,7%,-6%,-12%,.
Cn1ccnc1C(=O)C1CCCN(Cc2cn[nH]c2-c2ccc(-c3ccccc3)cc2)C1 (stereo not drawn),-21%,0%,?,?,4%
CSc1ccc(C(=O)C2CCCN(C(=O)c3cc4cc(F)ccc4[nH]3)C2)cc1 (stereo not drawn),-10%,12%,18µM*,18µM*,-1%
Cc1ccc(C(=O)Nc2sc3c(c2C(=O)NCc2ccco2)CCC(C(C)(C)C)C3)cc1 (stereo not drawn),-1%,.,-10%,14%,.
Cc1onc(NC(=O)c2ccc(Cl)cc2Cl)c1Br,-40%,-6%,10µM*,?,-3%
Cc1cccc(-c2noc(CN(C)C(=O)c3ccco3)n2)c1,-42%,.,-26%,-11%,-2%
COc1ccc(CN2CCN(Cc3ccc(C(F)(F)F)cc3)CC2)c(OC)c1,17%,.,15µM*,21µM*,8%
Cc1ccc(S(=O)(=O)N2CCN(C(=O)COC(=O)CCOc3cc(C)ccc3C)CC2)cc1,.,4%[0.505 µM],?,?,4%
CCOc1ccccc1CNC(=O)CCn1c(=O)c2cccn2c2ccc(F)cc21,-4%,1%,16µM*,?,.
CCc1ccccc1N(C)C(=O)Nc1cn(CC(C)C)c(=O)c2ccccc12,16%,0%,23µM*,15µM*,.
COc1ccccc1NC(=S)NN=C(C)c1ccccn1,.,.,0.15µM*,0.013µM*,-8%
O=c1[nH]cnc2c1ncn2C1OCC(O)C(O)C1O (stereo not drawn),.,.,-11%,-9%,?
Cc1ccc(CN2CCN(/N=C/c3cccn3C)CC2)c(C)c1,-1%,10%,23µM*,23µM*,8%
O=C(CN1CCN(c2ccccc2)CC1)Nc1cccc(C(F)(F)F)c1,-1%,5%,-13%,1%,-1%
CCn1cc(C2=NC(C(C)C)CO2)c2ccccc21 (stereo not drawn),-14%,4%,-25%,-20%,-5%
COc1ccccc1NC(=O)CNC(=O)CC12CC3CC(CC(C3)C1)C2,.,-9%,-70%,1.6µM*,3%
O=C(NCc1ccccc1)C12CN(Cc3ccccc3)CC1C(c1cccc([N+](=O)[O-])c1)=NO2 (stereo not drawn),2%,4%,23µM*,?,8%
N#Cc1ccc(COC(=O)c2cc(=O)c3ccccc3o2)cc1,1%,5%,4%,8%,-6%
SMILES,miR-21 act,TDP1 inh,TDP1 cell noCPT,DT40 TDP1 CPT,uPA generation
COc1cc2nc(Cl)nc(NC3CCN(Cc4ccccc4)CC3)c2cc1OC,.,.,10µM*,7.1µM*,.
CCOc1ccc(-c2cc3cc(OC)c(OC)cc3c(C)n2)cc1,-6%,6%,?,-28%,5%
C[C@H](NC(=O)c1nc[nH]c1C(=O)NCCCCCNC(=O)OC(C)(C)C)c1ccccc1,.,1%,16µM*,15µM*,23%
O=C(COc1ccc(Cl)cc1)Nc1nnc(S(=O)(=O)N2CCc3ccccc32)s1,-1%,0%,18µM*,?,.
COc1ccccc1NC(=O)CN1C(=O)C2(SCC(=O)N2c2ccc(C)c(C)c2)c2ccccc21 (stereo not drawn),?,3%,?,?,.
COc1ccc(-c2nnc(CSc3nc4ccccc4c(=O)n3CC3CCCO3)o2)cc1OC (stereo not drawn),-6%,.,23µM*,?,-1%
Fc1ccc(C(c2nnnn2C2CCCC2)N2CCN(Cc3ccncc3)CC2)cc1 (stereo not drawn),-8%,-2%,?,-19%,-4%
C#CCN(C[C@@H]1[C@@H](OC(=O)NCC2CCCCC2)[C@@H](OC(=O)NCC2CCCCC2)CN(C(=O)OC(C)C)N1C(=O)OC(C)C)S(=O)(=O)c1ccc(C)cc1,.,.,7.3µM*,9.2µM*,.
O=C(NCCc1ccc(O)cc1)c1[nH]c(C(F)(F)F)nc1-c1ccccc1,.,.,-12%,?,.
CC[C@@]1(C(=O)OC)N[C@H](CN(C)S(=O)(=O)c2ccc(-c3ccccc3)cc2)[C@@H]2C(=O)N(Cc3ccccc3)C(=O)[C@@H]21,.,1%,-27%,-15%,13%
CCOC(=O)c1ccc(NC(=O)C2CCCN(c3ncnc4onc(C)c34)C2)cc1 (stereo not drawn),14%,1%,15µM*,13µM*,.
Cc1cc(=O)[nH]c(SCC2COC3(CCCCC3)O2)n1 (stereo not drawn),-5%,3%,-5%,-13%,1%
COc1ccc(C(=O)NCC(=O)OCC(=O)c2ccc3c(c2)NC(=O)CO3)cc1,-2%,2%,18%,2%,2%
COCCNC(=O)CCn1nc(-c2ccc(C)cc2)c2ccccc2c1=O,-3%,.,-6%,2%,-2%
Cn1nc(C(F)(F)F)c(/C=N/OC(=O)c2ccccc2)c1Sc1ccc(Cl)cc1,4%,-2%,23µM*,23µM*,3%
Cc1ccc(CCC(=O)Nc2ncc(Cc3cccc(Cl)c3Cl)s2)o1,24%,3%,0.016µM*,0.023µM*,-11%
CCOC(=O)[C@]12CCC=C1N(Cc1cccc3ccccc13)C(=O)[C@H](CC(=O)NCC13CC4CC(CC(C4)C1)C3)C2,.,.,?,21µM*,.
COc1ccccc1CNc1ncnc2onc(-c3ccc(F)cc3)c12,-5%,0%,-32%,-30%,.
CCOC(=O)CSc1nc2ccc(C)cc2cc1C#N,-42%,-2%,-21%,-23%,17%
Cc1cc(NC(=O)c2ccc(-c3ccccc3F)o2)no1,-46%,6%,18µM*,?,0%
COC(=O)c1cccc(NC(=O)C2C3CCC(C3)C2C(=O)O)c1 (stereo not drawn),-4%,-9%,-2%,4%,.
Cc1nc(N)c(CC(Br)CBr)c(Cl)n1 (stereo not drawn),15%,2%,7.3µM*,8.2µM*,18%
COc1ccc2cc3c(N)nn(C(=O)c4cccc(F)c4)c3nc2c1,7%,.,?,?,10%
CCc1cc2c(=O)c(-c3cnn(-c4ccccc4)c3)c(C(F)(F)F)oc2c(CN(C)C)c1O,-1%,3%,4%,-7%,3%
Cc1cnc(C(=O)NNC(=O)c2ccc(Br)cc2)cn1,.,2%[0.505 µM],5.8µM*,3.7µM*,-7%
